# Experimental data: PubChem BioAssay AID1259313 (Sanford-Burnham Center for Chemical Genomics, 2017)
# The whole screen tested about 340,000 compounds, of which about 8,500 (2.5%) were called active. This is one part of a sample in which actives are shown more often than they occur. Values without a mark were called inactive.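 The calls were made as follows: active = melting temperature shift of at least 10% of the positive control shift, at one fixed dose; inactive = the rest.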
# System: Glutamate receptor ionotropic, NMDA 3A (GRIN3A) ligand-binding domain
# Assay: binders of NR3A ligand-binding domain, primary screen, biophysical, differential scanning fluorimetry, uHTS (AID 1259313)
# Conditions: NR3A LBD differential scanning fluorimetry, at 25 µM, stronger effect = higher value, 0% = protein alone, 100% = glycine-bound protein
row,SMILES,Tm shift relative to glycine control
1,Cc1cccc(NC(=O)C(C)SCc2ccccc2)c1 (centres undefined),1.98%
2,Cc1nc2nc(SCC(=O)c3ccccc3)[nH]c2cc1Br,-9.38%
3,CN1CCN(c2ccccc2NC(=O)COc2ccc(C3CCCCC3)cc2)CC1,2.39%
4,COc1ccc(CNC(=O)COc2ccccc2C(=O)c2cnn(-c3ccccc3)c2)cc1OC,0.33%
5,COc1ccc(/C=C/C(=O)OCC(=O)N2CCN(S(=O)(=O)c3ccc(C)cc3C)CC2)cc1OC,2.82%
6,COCc1c(C(=O)N/N=C\c2cccnc2)nnn1-c1nonc1N,-1.82%
7,CCOC(=O)[C@H]1[C@H]2COc3ccc(OC)cc3[C@@H]2N2C(=O)c3ccc(F)cc3NC(=O)[C@@]12C,-0.63%
8,O=C(NCc1ccco1)C(c1ccncc1)N(C(=O)Cn1nnc2ccccc21)c1ccccc1 (centres undefined),-1.69%
9,O=C(CC1C(=O)NCCN1CC(c1ccccc1)c1ccccc1)NCC1CCOCC1 (centres undefined),3.8%
10,Cc1noc(C)c1S(=O)(=O)N(CC(=O)Nc1ccc2c(c1)OCCO2)c1ccc(C(C)C)cc1,1.36%
11,C#CCOCCOCCOCCNc1nc(N2CCN(C(=O)Cn3cc(CCO)nn3)CC2)nc(N2CCN(C(=O)Cn3cc(CCCN=C(N)N)nn3)CC2)n1,0%
12,NC(=O)COc1ccc(C23CC4CC(CC(C4)C2)C3)cc1,1.05%
13,CC(C)c1c(C(=O)N/N=C/c2ccc(-c3ccccc3)cc2)nnn1-c1nonc1N,1.62%
14,Cc1ccc(S(=O)(=O)N(CC(=O)Nc2cccc([N+](=O)[O-])c2)Cc2ccc(Cl)cc2)cc1,3.38%
15,O=C(Nc1ccccc1)c1ccc(NC(=O)c2cccs2)cc1,27% (active)
16,COc1ccccc1NC(=O)Nc1nnc(Cc2ccc(F)cc2)s1,-6.85%
17,Cc1csc(NC(=O)c2ccc(-c3ccc(Cl)cc3Cl)o2)n1,-7.24%
18,COC(=O)c1ccc(C2C3=C(Nc4nnnn42)c2ccccc2OC3)cc1 (centres undefined),-8.44%
19,CCOc1ccc(NC(=O)CCNC(=O)c2ccc(Br)cc2)cc1,-4.23%
20,Cc1ccc(S(=O)(=O)NNC(=O)Nc2cccc3ccccc23)cc1,1.46%
21,Cc1cccc(NC(=O)CCN2CC(C)CC(C)C2)c1 (centres undefined),-0.71%
22,COc1ccc(C(CNC(=O)c2cccnc2SC)N2CCOCC2)cc1 (centres undefined),-0.34%
23,COC(=O)C(NS(=O)(=O)c1ccc(F)cc1)c1ccccc1 (centres undefined),0%
24,O=C(Nc1cccc(Cl)c1)Nc1ccccc1NS(=O)(=O)c1cccs1,30.3% (active)

row,SMILES,Tm shift relative to glycine control
1,Cc1cccc(OCCC(=O)Nc2cc(S(=O)(=O)N3CCCCC3)ccc2N2CCOCC2)c1,6.71%
2,CC(=O)c1cccc(NC(=S)N2CCN(S(C)(=O)=O)CC2)c1,-1.28%
3,COC(=O)C1CCN(C(=O)NC2CC(=O)N(c3ccc4c(c3)OCCO4)C2)CC1 (centres undefined),0.42%
4,Cc1cnc(CN(C)C(=O)C2CCC(=O)N(CCc3cccc(F)c3)C2)[nH]1 (centres undefined),-3.25%
5,COc1ccc(Nc2cc(=O)oc3ccccc23)cc1,13.9% (active)
6,Cc1ccc(NC(=O)CCN2C(=O)c3ccccc3C2=O)cc1C,-0.19%
7,COc1cc(OC)c(C(=O)Nc2ccccc2-c2ccccc2)cc1OC,11.5% (active)
8,O=C(/C=C\c1ccc2c(c1)OCO2)NC1(C(=O)Nc2ccc3c(c2)OCCO3)CCCCC1,-13.2%
9,CCN(CC(=O)Nc1ccc(S(=O)(=O)N2CCCC2)cc1)CC(=O)Nc1cccc(OC)c1,0.48%
10,Cc1ccc(C)c(NC(=O)c2ccc(OC(=O)c3ccco3)cc2)c1,-0.45%
11,CC(=O)/C(=N\Nc1ccc(Cl)cc1Cl)Sc1cccc2cccnc12,-8.55%
12,OCCNc1nc2ccccc2n1-c1ncnc2sc3c(c12)CCC3,19.1% (active)
13,COc1ccccc1Cn1c(C)nnc1-c1cnn(C)c1N,1%
14,CCOC(=O)c1ccc(NC(=O)c2nc[nH]c2C(=O)NCc2ccccc2)cc1,-1.27%
15,Cc1ccc(NC(=O)CC2S/C(=N/N=C3\CCCc4ccccc43)NC2=O)cc1 (centres undefined),25.5% (active)
16,O=C(Nc1ccc(C(=O)O)cc1)/C(=C/c1ccc([N+](=O)[O-])cc1)NC(=O)c1ccccc1,0.77%
17,CCOC(=O)N1CCN(C(=O)COc2ccc(Br)cc2)CC1,10.1% (active)
18,Cc1cc([N+](=O)[O-])c(NC2CCCCC2)c([N+](=O)[O-])c1,1.28%
19,COc1cc(NC(=O)c2cc([N+](=O)[O-])ccc2Br)ccc1NC(=O)c1ccco1,-2.17%
20,COc1ccccc1CC(=O)Nc1ccc([N+](=O)[O-])cc1OC,10.2% (active)
21,COc1cc(NS(=O)(=O)c2ccc(NC(=S)NC(=O)c3ccc(Br)cc3)cc2)ncn1,-6.1%
22,Cc1ccc(NC(=O)c2cc(-c3ccccc3O)n[nH]2)cc1C,26.2% (active)
23,O=C(C1CCCN(S(=O)(=O)c2ccccc2)C1)N1CCN(c2ccc(F)cc2)CC1 (centres undefined),-0.26%
24,COc1cccc(CNC(=O)CCC2CCCN(Cc3ccc(OC(F)F)cc3)C2)c1 (centres undefined),1.06%

row,SMILES,Tm shift relative to glycine control
1,COc1ccc(C(=O)Nc2cccc(NC(=O)c3ccc(OC)cc3OC)n2)c(OC)c1,3.62%
2,C#CCOCCOCCOCCNc1nc(N2CCN(C(=O)C([C@@H](C)CC)n3cc(C(N)COC(=O)C(F)(F)F)nn3)CC2)nc(N2CCN(C(=O)[C@H](CCCCN)n3cc(C(N)CC(C)C)nn3)CC2)n1 (some centres undefined),3.3%
3,CN(C)CCCn1c(=O)n(Cc2ccccc2)c(=O)c2c3c(sc21)CCCCC3,-3.1%
4,COC(=O)Cn1c(=NC(=O)c2cc(OC)c(OC)c(OC)c2)sc2cc(OC)ccc21,4.34%
5,O=C(CC1C(=O)NCCN1CC(c1ccccc1)c1ccccc1)NCCc1cn[nH]c1 (centres undefined),-1%
6,O=C(Nc1ccccc1Cl)Nc1cccc2cccnc12,39.4% (active)
7,Cc1cc(C)cc(NC(=O)c2cccc(NC(=O)C3C4CC5OC(=O)C3C5C4)c2)c1 (centres undefined),3.21%
8,COc1ccc(/C(C)=N/NC(=O)c2ccc3nc[nH]c3c2)cc1,-1.41%
9,N#C/C(=C(/O)Cc1cccc2ccccc12)c1nc2ccccc2s1,19.3% (active)
10,Cc1ccc(NS(=O)(=O)c2ccc(N/N=C/c3ccccc3OCC(=O)O)c([N+](=O)[O-])c2)c(C)c1,3.61%
11,O=C(Nc1nnc(SCc2ccccc2Cl)s1)c1cccc([N+](=O)[O-])c1,-14.6%
12,O=C(Nc1ccccc1)c1ccccc1NC(=O)C(F)(F)F,-1.92%
13,COc1cccc(CC2(CO)CCCN(CC3=Cc4cc(OC)ccc4OC3)C2)c1 (centres undefined),-4.46%
14,N#CCOc1ccc(C2=NO[C@@H]3[C@@H]4C[C@@H]([C@H]5C(=O)N(c6ccc7c(c6)OCO7)C(=O)[C@@H]45)[C@H]23)cc1,-1.3%
15,O=C1CSC(c2cccc(F)c2)N1c1ccc(O)cc1 (centres undefined),-2.36%
16,N#Cc1ccc(C2N=C(c3ccccc3)NO2)cc1 (centres undefined),0.19%
17,CN1C(=O)C(CC(N)=O)N(NC(=O)c2ccc(Cl)cc2)C1=S (centres undefined),-3.25%
18,CC(C)NC(=O)NC(=O)CSc1nnc(-c2ccccc2F)n1N,-0.64%
19,COc1ccc(F)cc1S(=O)(=O)NCC(c1ccc2c(c1)OCO2)N1CCN(C)CC1 (centres undefined),-1.98%
20,O=C(Nc1ccncc1)c1cc2ccccc2o1,-15%
21,CCC(=O)N(C)C(c1ccccc1Cl)c1nnnn1-c1c(C)cccc1C (centres undefined),38.2% (active)
22,CCc1cc(=O)oc2cc(C)cc(OC(C)C(=O)O)c12 (centres undefined),-0.34%
23,COc1ccc(S(=O)(=O)N2CCOCC2)cc1NC(=O)c1ccc(OCC(C)C)c(OC)c1,3.09%
24,CC1CN(S(=O)(=O)c2ccc(C(=O)Nc3sccc3C(N)=O)cc2)CC(C)O1 (centres undefined),-4.29%

row,SMILES,Tm shift relative to glycine control
1,CC(C)Oc1ccc(/C=C(\NC(=O)/C=C/c2ccco2)C(=O)NCCc2nc3ccccc3[nH]2)cc1,-0.09%
2,Nc1ncnc(Nc2cccc(Cl)c2Cl)n1,-0.42%
3,COc1ccc(/C=N/Nc2cc(N3CCOCC3)nc(C)n2)c(OC)c1,-3.16%
4,O=C(Nc1nc2ccc([N+](=O)[O-])cc2s1)c1ccc(S(=O)(=O)N2CCCc3ccccc32)cc1,18.8% (active)
5,COC(C(=O)NCc1ccccc1C)c1ccccc1 (centres undefined),-0.62%
6,O=C1OCCN1C(=O)[C@H]1[C@H](c2ccccc2)C(c2ccc(F)cc2)=NN1c1ccccc1,-6.51%
7,O=C(NNc1c2ccccc2nc2ccccc12)c1cc2ccccc2cc1O,30.2% (active)
8,O=C(CCS(=O)(=O)c1ccc(Br)cc1)NCCc1ccc(Cl)cc1,0.18%
9,Cn1c(N)c(C(=O)COC(=O)c2ccc3ccccc3c2)c(=O)n(C)c1=O,-3.76%
10,CCOC(=O)CNc1nc(Cl)nc(Nc2ccccc2)n1,-0.5%
11,O=C(NCc1ccccc1)c1ccc(S(=O)(=O)Nc2cccc(C(F)(F)F)c2)cc1,8.53%
12,CC(=O)Nc1ccc(S(=O)(=O)N2CCSCC2)cc1,0.09%
13,Cc1ccc(Nc2nc(N)nc(CN3CCN(Cc4ccccc4)CC3)n2)cc1Cl,-0.21%
14,CC(C)S(=O)(=O)c1csc(NC(=O)Nc2ccc(Cl)cc2)c1Cl,24.3% (active)
15,Cc1ccc(NC(=O)CSCC(=O)N2CCOCC2)cc1,1.21%
16,O=C(Nc1nnc(SCc2c(Cl)cccc2Cl)s1)C1CCCO1 (centres undefined),1.89%
17,Cc1ccc(NC(=O)CN(C)Cc2ccc(F)cc2)c([N+](=O)[O-])c1,12.7% (active)
18,CCNS(=O)(=O)c1ccc(NC(=O)Nc2cccc(OC)c2)cc1,29.6% (active)
19,COC(=O)Nc1ncc(CN2C(=O)c3ccccc3C2=O)s1,13.7% (active)
20,COc1ccccc1/C=N/N1CCN(Cc2ccccc2Cl)CC1,3.27%
21,CCC(C)NC(=O)C1c2ccccc2C(=O)N1Cc1ccccc1 (centres undefined),0.89%
22,C=CCN(c1ccc(Cl)cc1)S(=O)(=O)c1cccc(C(=O)OCC(=O)N(C)C)c1,-2.3%
